From ChEMBL document CHEMBL2218924, “A broad activity screen in support of a chemogenomic map for kinase signalling research and drug discovery” (Biochem J, 2013) come the findings set out here.

In test [1] the target is T1, Ephrin type-A receptor 3 (Homo sapiens) (UniProt P29320).
T1 sequence (whole entry): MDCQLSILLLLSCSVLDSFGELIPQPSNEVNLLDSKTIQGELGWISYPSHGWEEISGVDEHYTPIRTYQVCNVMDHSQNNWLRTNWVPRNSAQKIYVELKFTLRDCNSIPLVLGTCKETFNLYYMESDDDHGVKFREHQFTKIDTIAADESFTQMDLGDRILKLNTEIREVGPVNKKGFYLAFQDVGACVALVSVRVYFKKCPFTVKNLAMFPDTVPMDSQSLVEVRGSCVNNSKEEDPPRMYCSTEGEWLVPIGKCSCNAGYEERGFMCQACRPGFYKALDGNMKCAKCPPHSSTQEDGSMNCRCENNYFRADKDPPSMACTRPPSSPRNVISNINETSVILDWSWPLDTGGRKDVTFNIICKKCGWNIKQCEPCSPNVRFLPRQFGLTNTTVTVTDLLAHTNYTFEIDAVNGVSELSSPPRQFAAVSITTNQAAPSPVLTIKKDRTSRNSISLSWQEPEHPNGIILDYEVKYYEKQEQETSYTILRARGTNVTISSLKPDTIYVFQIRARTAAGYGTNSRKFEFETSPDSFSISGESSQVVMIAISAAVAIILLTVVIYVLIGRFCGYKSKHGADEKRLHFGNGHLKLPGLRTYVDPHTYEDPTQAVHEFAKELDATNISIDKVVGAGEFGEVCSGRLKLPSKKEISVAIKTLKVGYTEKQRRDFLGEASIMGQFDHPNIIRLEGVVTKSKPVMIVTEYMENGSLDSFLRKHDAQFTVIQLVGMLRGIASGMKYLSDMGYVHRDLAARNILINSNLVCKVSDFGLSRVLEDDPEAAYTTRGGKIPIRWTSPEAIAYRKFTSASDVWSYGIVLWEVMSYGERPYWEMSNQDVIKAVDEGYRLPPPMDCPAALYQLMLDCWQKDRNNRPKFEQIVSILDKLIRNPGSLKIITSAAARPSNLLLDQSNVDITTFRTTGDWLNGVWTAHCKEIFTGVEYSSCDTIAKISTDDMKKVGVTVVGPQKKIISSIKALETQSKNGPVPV
Conditions: at 10 µM.

For test [2], the target named is Ephrin type-A receptor 4 (Homo sapiens) (UniProt P54764). The following applies: at 1 µM.
Ephrin type-A receptor 4 (Homo sapiens), sequence (P54764 whole entry): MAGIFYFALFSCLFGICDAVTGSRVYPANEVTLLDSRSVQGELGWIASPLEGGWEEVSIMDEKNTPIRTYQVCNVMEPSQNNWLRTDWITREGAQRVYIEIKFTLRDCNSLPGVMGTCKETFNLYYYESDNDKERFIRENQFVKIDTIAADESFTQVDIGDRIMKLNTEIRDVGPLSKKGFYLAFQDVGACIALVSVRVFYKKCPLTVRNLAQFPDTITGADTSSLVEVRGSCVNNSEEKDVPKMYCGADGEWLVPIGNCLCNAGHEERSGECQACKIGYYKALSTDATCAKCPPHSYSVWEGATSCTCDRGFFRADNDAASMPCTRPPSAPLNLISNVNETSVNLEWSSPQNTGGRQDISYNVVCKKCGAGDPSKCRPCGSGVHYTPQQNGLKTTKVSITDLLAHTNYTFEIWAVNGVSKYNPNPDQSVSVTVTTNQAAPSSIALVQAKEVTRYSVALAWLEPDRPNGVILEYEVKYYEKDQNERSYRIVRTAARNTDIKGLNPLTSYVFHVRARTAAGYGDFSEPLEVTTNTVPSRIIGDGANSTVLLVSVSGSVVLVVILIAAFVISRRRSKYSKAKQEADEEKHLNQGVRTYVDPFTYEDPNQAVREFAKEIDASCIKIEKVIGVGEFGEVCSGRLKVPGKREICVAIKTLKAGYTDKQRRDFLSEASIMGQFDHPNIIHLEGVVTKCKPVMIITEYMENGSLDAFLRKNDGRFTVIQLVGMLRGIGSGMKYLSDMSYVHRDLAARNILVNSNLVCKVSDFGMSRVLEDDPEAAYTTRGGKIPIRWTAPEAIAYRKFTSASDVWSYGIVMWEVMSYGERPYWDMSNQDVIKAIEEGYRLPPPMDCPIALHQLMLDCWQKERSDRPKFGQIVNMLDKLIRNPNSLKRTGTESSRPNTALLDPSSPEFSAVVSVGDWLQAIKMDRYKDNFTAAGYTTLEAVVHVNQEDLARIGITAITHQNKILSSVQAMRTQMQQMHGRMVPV
Test [3] has the same target. The following applies: at 10 µM.
Test [4] has as its target Ephrin type-A receptor 5 (Homo sapiens) (UniProt P54756). Conditions: at 1 µM.
For test [5] the target is unchanged. Conditions: at 10 µM.
The target of test [6] is Ephrin type-A receptor 7 (Homo sapiens) (UniProt Q15375). Conditions: at 1 µM.
Ephrin type-A receptor 7 (Homo sapiens), sequence (Q15375 28-998 limits assumed): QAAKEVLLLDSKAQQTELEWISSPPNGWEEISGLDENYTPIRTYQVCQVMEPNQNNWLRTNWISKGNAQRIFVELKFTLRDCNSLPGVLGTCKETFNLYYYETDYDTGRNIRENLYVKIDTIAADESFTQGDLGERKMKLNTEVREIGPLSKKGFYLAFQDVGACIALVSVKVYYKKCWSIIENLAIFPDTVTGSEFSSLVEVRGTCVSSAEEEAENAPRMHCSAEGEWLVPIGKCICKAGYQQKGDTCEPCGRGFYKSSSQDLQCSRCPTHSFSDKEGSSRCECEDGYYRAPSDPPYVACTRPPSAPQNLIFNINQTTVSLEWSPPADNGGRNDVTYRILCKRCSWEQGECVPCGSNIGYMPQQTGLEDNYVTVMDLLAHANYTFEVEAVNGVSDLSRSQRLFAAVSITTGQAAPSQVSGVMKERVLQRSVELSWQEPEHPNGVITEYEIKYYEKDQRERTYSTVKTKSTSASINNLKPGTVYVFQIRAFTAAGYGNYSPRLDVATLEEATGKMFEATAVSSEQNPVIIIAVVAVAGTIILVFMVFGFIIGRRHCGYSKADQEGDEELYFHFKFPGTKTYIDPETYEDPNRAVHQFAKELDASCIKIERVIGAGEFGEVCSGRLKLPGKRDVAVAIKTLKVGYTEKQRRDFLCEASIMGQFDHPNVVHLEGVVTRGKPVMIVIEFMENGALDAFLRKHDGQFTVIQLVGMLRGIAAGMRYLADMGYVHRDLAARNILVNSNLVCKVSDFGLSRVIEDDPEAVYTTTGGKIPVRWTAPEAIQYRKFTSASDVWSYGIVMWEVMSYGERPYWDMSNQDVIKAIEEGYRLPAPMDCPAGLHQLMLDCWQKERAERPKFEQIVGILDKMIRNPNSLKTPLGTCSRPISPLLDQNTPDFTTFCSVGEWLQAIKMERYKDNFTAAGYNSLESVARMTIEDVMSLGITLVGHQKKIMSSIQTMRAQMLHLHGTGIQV
Test [7] has the same target. Conditions: at 10 µM.
For test [8], the target named is T2, Ephrin type-A receptor 8 (Homo sapiens) (UniProt P29322).
T2 sequence (whole entry): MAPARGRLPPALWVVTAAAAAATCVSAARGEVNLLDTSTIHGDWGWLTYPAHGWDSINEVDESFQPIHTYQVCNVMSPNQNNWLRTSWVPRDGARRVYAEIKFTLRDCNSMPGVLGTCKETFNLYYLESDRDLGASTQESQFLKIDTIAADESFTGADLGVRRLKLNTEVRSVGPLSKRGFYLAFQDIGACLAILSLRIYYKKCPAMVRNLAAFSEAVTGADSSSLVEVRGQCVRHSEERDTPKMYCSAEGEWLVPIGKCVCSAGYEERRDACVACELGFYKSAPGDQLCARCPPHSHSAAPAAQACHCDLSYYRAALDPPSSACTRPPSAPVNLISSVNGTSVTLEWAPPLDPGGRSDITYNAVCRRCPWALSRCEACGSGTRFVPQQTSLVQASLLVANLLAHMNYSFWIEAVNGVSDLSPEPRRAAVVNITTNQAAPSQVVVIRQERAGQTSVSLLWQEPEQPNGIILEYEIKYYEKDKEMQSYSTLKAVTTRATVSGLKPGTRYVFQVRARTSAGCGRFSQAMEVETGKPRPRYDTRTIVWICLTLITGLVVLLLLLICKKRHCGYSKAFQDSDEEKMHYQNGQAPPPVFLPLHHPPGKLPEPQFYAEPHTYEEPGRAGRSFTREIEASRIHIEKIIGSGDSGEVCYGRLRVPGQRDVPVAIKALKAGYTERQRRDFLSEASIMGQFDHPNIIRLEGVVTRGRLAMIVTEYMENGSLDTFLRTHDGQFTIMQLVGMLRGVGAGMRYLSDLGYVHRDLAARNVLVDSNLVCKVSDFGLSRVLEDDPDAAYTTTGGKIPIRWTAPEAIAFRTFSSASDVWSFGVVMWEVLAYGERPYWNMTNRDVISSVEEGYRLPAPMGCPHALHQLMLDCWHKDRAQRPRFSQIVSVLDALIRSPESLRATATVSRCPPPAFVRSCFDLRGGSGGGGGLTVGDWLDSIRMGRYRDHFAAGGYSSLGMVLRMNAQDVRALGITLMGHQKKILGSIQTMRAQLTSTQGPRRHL
The following applies: at 1 µM.

Test [9] addresses T2, Ephrin type-A receptor 8 (Homo sapiens). The following applies: at 10 µM.
Test [10] addresses T3, Ephrin type-B receptor 1 (Homo sapiens) (UniProt P54762).
T3 sequence (whole entry): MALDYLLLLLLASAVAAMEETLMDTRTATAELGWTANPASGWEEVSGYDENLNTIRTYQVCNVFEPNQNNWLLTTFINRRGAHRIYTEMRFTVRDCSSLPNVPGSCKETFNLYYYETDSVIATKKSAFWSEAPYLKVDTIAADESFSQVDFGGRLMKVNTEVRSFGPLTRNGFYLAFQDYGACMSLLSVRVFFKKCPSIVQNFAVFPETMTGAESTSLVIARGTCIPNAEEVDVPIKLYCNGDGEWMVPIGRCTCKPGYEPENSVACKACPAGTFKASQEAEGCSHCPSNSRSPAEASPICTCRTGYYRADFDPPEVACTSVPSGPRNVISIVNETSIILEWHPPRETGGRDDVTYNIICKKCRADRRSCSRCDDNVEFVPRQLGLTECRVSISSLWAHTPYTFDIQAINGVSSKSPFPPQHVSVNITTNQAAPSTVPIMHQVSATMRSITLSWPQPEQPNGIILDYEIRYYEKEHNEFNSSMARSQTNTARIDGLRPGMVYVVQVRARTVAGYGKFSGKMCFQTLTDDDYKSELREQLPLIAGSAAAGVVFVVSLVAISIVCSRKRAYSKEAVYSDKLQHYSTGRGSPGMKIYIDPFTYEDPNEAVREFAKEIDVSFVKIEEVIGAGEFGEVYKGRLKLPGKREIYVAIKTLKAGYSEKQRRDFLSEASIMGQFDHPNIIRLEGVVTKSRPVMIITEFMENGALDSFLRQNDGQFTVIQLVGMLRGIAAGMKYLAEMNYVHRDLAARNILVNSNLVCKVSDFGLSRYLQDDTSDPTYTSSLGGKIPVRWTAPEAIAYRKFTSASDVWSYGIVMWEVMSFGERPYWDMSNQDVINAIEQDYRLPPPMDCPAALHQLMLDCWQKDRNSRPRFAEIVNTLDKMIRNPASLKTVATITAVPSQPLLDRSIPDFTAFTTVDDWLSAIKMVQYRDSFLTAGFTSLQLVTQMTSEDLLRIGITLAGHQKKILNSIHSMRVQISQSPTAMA
Conditions: at 1 µM.

Test [11] deals with T3, Ephrin type-B receptor 1 (Homo sapiens). Conditions: at 10 µM.
Test [12] concerns the target T4, Ephrin type-B receptor 4 (Homo sapiens) (UniProt P54760).
T4 sequence (whole entry): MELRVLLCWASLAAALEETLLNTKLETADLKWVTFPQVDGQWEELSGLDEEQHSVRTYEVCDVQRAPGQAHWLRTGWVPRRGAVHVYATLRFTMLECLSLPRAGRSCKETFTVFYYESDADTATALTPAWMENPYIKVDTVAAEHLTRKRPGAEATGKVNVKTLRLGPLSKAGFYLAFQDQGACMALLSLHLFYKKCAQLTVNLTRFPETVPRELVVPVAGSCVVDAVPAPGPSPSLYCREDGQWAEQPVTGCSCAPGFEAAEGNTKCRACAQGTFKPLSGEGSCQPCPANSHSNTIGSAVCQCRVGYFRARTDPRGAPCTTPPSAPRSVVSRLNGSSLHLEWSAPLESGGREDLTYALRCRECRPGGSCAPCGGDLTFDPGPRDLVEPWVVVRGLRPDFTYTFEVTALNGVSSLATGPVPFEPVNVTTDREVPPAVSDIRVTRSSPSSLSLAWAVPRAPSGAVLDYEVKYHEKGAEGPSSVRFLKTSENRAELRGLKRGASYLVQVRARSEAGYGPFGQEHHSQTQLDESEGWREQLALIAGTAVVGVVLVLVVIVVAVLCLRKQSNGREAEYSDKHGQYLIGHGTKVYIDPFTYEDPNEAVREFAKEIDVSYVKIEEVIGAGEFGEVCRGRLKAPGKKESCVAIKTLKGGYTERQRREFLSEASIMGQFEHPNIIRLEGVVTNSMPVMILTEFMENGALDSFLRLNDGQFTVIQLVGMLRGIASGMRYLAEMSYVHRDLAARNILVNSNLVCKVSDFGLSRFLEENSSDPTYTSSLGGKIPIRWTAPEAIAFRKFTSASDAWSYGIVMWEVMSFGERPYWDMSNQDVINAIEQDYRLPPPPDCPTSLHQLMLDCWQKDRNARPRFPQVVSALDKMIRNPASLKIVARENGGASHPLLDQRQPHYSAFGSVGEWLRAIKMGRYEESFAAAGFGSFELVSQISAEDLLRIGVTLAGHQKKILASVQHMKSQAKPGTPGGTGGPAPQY
Conditions: at 1 µM.

The target of test [13] is T4, Ephrin type-B receptor 4 (Homo sapiens). Conditions: at 10 µM.
Test [14] deals with Receptor tyrosine-protein kinase erbB-4 (Homo sapiens) (UniProt Q15303). Conditions: at 1 µM.
Receptor tyrosine-protein kinase erbB-4 (Homo sapiens), sequence (Q15303 whole entry): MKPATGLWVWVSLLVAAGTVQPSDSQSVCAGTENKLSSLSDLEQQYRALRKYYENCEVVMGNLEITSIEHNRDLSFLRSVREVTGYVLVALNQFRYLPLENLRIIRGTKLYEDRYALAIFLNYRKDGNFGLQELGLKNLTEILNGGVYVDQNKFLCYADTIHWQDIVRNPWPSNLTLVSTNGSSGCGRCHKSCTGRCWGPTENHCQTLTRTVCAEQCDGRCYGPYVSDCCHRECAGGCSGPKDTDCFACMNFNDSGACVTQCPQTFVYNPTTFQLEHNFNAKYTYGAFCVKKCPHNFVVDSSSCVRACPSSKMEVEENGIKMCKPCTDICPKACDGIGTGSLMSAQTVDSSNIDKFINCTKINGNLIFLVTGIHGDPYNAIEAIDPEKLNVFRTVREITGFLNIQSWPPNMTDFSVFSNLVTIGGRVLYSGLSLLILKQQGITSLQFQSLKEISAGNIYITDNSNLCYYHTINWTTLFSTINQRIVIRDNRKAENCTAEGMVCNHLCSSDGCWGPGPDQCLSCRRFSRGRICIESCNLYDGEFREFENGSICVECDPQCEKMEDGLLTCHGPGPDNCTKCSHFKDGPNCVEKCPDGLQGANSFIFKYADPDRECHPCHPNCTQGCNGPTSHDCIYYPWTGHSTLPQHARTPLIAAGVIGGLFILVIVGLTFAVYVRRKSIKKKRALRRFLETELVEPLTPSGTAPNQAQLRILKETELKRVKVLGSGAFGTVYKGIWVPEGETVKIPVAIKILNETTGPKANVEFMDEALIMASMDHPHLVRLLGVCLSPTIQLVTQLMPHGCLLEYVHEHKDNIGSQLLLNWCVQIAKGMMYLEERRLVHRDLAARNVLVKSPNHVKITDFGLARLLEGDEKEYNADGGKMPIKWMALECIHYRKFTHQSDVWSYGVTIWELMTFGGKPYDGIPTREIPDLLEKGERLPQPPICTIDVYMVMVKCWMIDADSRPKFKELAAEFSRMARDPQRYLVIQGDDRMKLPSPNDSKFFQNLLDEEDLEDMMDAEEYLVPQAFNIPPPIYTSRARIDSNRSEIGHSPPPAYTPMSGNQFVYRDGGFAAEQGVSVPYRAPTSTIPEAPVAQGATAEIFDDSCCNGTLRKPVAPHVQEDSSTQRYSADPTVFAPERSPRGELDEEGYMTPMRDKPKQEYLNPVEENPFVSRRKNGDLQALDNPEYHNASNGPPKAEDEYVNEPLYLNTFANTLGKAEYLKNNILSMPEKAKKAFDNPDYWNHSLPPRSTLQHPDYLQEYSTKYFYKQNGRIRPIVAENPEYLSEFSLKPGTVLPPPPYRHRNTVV
Test [15] has the same target. The following applies: at 10 µM.
For test [16], the target named is Focal adhesion kinase 1 (Homo sapiens) (UniProt Q05397). Conditions: at 1 µM.

Ephrin type-A receptor 5 (Homo sapiens), sequence (P54756 whole entry): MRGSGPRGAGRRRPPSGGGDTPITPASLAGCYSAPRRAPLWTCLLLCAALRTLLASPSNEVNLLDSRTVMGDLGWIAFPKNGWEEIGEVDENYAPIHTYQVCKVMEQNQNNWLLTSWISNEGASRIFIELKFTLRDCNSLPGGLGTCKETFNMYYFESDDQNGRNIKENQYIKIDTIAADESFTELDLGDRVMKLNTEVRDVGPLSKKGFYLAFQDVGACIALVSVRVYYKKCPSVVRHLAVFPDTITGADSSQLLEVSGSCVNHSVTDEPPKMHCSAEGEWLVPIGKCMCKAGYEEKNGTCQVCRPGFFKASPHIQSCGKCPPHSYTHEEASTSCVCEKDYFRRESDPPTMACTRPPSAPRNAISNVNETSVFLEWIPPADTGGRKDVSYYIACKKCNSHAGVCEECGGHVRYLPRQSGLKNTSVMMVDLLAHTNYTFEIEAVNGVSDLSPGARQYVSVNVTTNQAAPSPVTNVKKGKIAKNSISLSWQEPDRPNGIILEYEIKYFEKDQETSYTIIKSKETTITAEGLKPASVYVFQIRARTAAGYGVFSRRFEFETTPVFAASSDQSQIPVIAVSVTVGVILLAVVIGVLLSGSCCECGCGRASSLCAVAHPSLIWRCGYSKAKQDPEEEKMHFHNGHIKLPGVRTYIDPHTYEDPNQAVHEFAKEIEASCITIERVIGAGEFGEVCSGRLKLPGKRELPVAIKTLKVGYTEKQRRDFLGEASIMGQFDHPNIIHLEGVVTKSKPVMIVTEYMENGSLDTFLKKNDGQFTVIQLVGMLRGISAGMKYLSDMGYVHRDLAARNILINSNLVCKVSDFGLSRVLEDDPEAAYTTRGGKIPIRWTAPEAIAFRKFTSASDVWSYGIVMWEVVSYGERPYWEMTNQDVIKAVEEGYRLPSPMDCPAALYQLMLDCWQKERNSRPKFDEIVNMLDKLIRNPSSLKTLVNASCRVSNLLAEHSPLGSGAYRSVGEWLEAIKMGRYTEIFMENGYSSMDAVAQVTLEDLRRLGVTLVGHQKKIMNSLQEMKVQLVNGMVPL

Take `Nc1nc(Nc2ccc(S(N)(=O)=O)cc2)nn1C(=S)Nc1c(F)cccc1F`: the residual activity in test [1] worked out at 23%; in [2], 97%; in test [3], 86%; in [4] it was 59%; in test [5], 11%; in test [6], 3%. Besides, the residual activity in test [7] was -2%; in [8], 76%; in test [9] it was 24%; in test [10], 1%; in test [11], -1%; in test [12] it was 30%. Besides, the residual activity in [13] stood at 4%; in [14], 105%; in test [15], 96%; in test [16], 20%.

As to `Cc1cccc(-c2[nH]c(C(C)(C)C)nc2-c2ccc3c(c2)OCO3)n1`, the residual activity in [1] is 96%; in [6] it was 98%; in [7], 94%; in test [8] it was 99%; in [9], 105%; in test [14], 94%. For the same compound, the residual activity in test [15] amounted to 86%.

The term residual activity denotes the signal under treatment as a percentage of the control signal.
